Experimental data as given in PubChem BioAssay AID602281 (The Scripps Research Institute Molecular Screening Center, 2012).
Among all 360,000 compounds or so, about 2,900 (0.81%) were called active. For the sample, actives were picked, then their nearest neighbours and some compounds at random. Unmarked numbers belong to inactive results.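 How the source made its calls: active means inhibition above the mean inhibition across every tested compound plus 3 SD (cut at about 22% in these data); inactive means the rest.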

molecular target: Perilipin-5 (Homo sapiens) + 1-acylglycerol-3-phosphate O-acyltransferase ABHD5 (Homo sapiens) (UniProt Q00G26+Q8WTS1); test: blockers of ABHD5 binding to perilipin-5 – cell lysate, split luciferase complementation, luminescence, primary screen (AID 602281);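 further: 0% = DMSO only wells and the 100% control is not disclosed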; conditions: Split G. princeps luciferase complementation, 4 h, at 4 µM, stronger effect = higher value
Sequence (Q00G26 whole entry, looked up): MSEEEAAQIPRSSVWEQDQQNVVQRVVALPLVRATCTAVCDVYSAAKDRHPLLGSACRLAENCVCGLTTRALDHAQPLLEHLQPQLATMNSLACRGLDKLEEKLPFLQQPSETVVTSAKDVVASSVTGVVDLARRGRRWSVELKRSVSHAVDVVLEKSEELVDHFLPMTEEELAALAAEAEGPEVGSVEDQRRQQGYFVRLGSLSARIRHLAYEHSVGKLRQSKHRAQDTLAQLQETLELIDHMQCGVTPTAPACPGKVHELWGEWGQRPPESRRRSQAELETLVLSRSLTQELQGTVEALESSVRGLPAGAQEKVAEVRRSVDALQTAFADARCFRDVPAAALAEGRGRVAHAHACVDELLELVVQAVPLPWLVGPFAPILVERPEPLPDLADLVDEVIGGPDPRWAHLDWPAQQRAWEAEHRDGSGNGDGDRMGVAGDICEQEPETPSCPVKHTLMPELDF
Sequence (Q8WTS1 whole entry, looked up): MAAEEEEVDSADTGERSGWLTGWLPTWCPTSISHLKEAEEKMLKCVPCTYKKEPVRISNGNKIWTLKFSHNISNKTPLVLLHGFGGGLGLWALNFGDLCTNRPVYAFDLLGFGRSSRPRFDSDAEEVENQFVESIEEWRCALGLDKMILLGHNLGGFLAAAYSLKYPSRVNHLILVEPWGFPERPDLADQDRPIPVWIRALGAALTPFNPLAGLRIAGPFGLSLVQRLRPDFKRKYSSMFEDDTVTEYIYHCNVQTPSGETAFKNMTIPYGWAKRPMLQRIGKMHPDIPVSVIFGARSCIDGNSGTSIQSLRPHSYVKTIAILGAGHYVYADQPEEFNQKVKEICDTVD

| Structure (SMILES) | inhibition |
| --- | --- |
| CN(C)CCOC(=O)C(c1ccccc1)C1(O)CCCC1 (configuration not stated) | -6.36% |
| O=C(Cc1ccccc1Cl)N1CCOCC1 | 1.3% |
| O=C(Nc1ccccc1Cl)NC1(C(=O)N2CCOCC2)CCCCC1 | -0.52% |
| COc1ccc(/C=C/C(=O)c2ccc(NS(=O)(=O)c3ccc(C)cc3)cc2)cc1O | 46% (active) |
| O=C(c1cc(COc2ccc(F)cc2F)on1)N1CCOCC1 | -0.17% |
| COCCN(Cc1ccccc1)C(=O)Cc1ccc(S(=O)(=O)N2CCOCC2)s1 | -7.33% |
| CCNC(=O)CC1C(=O)N(c2ccc(OC)cc2)C(=O)N1CCOC (configuration not stated) | 2.8% |
| O=C(O)c1ccc(S(=O)(=O)N2CCC(Cc3ccccc3)CC2)cc1 | -8.86% |
| Cc1cccc(C)c1NC(=O)CN1C(=O)C(C)Oc2ccccc21 (configuration not stated) | -5.51% |
| Fc1cccc(Cc2c(-c3ccc(Cl)cc3)nc3ccc(Cl)cn23)c1 | 11.5% |
| CCN(CC(=O)Nc1ccc(Cl)c(S(=O)(=O)N(C)C)c1)Cc1nc2ccccc2c(=O)[nH]1 | -4.43% |
| COc1ccc(C(C(=O)NC(C)(C)C)N(C(=O)Cn2nnc3ccccc32)c2ccc(C(C)=O)cc2)cc1O (configuration not stated) | -5.36% |
| CCC1(c2ccccc2)NC(=O)N(CC(=O)c2ccc3c(c2)OCO3)C1=O (configuration not stated) | 6.66% |
| COC(=O)c1ccccc1Oc1c(F)c(F)nc(N2CCOCC2)c1F | -7.97% |
| COCCNc1nnc(SCC(=O)NNC(=O)c2ccco2)s1 | 0.13% |
| CC(C)C1Cc2[nH][nH]c(=O)c2C(c2ccc(Cl)cc2)O1 (configuration not stated) | 4.21% |
| COc1ccc(CNC(=O)C(c2ccc(O)cc2)N(Cc2ccco2)C(=O)c2snc(C(N)=O)c2N)cc1 (configuration not stated) | -11.3% |
| CN(C)CCCN(C(=O)c1ccc(S(=O)(=O)N2CCCCCC2)cc1)c1nc2ccc(Br)cc2s1 | 22.3% (active) |
| CCOC(=O)C(=Cc1ccccc1)C(=O)c1ccccc1 | 86.5% (active) |
| Cc1ccc(-c2c(N)nc3ncccn23)cc1 | -3.59% |
| Cc1ccccc1C(CC(=O)c1cccs1)C(C#N)C#N (configuration not stated) | 22.1% (active) |
| CN(C)CCNC(=O)C(C(=O)c1ccccc1)n1ccccc1=O (configuration not stated) | -4.39% |
| O=C(/C(=C/c1cccc(Cl)c1)c1nc2ccccc2[nH]1)c1ccccc1 | 23.3% (active) |

| Structure (SMILES) | inhibition |
| --- | --- |
| O=C(COC(=O)CN1C(=O)C2CCCCC2C1=O)Nc1ccc(F)c(F)c1F (configuration not stated) | -2.34% |
| CCN1CCN(CCNC(=O)c2ccc3c(c2)NC(=O)/C(=C\c2cccc(Cl)c2)S3)CC1 | 12.3% |
| CC[C@@H](C)[C@@H]1CN([C@@H](C)CN2CCC[C@H]2CN2C(N)=NC[C@H]2C(C)C)C(=N)N1CCc1ccc(Cl)c(Cl)c1 | 11.4% |
| O=C(/C=C(O)/C=C/c1ccc(O)cc1)/C=C/c1ccc(O)cc1 | 35.1% (active) |
| Cc1cccc(NC(=O)c2nc(S(=O)(=O)Cc3ccccc3)ncc2Cl)c1 | 72.4% (active) |
| COc1cc(C)c(C)cc1S(=O)(=O)N1CCCc2ccccc21 | 3.45% |
| COc1ccc(C(=O)CCC(=O)Nc2cccnc2)c(OC)c1 | -5.28% |
| Cc1cccc(C(=O)Nc2ccc(C(=O)/C=C/c3cccs3)cc2)c1 | 12.6% |
| CCSc1nc(O)c(C(c2cccc(OC)c2)c2c(O)nc(SCC)[nH]c2=O)c(=O)[nH]1 | -4.24% |
| COc1ccc(CCNC(=O)c2nnc(CS(=O)(=O)c3ccccc3)o2)cc1OC | 23.8% (active) |
| COc1ccc(C(=O)CCc2ccccc2O)c(OC)c1 | 0.27% |
| CCCC(C(=O)OCCN(CC)CC)(c1ccccc1)c1ccccc1 | 6.21% |
| COC(=O)C1(C)NC(c2ccc(F)cc2)C2C(=O)N(c3ccccc3)C(=O)C21 (configuration not stated) | -0.78% |
| O=C(CCNS(=O)(=O)c1ccccc1C(F)(F)F)Nc1ccncc1 | 3.18% |
| C(=C\c1ccccc1)/CSc1nnc(-c2cccnc2)n1Cc1ccco1 | 7.27% |
| Cc1noc(C)c1COc1ccccc1C(=O)N(C)CC(=O)Nc1cccc(F)c1 | 8.24% |
| COc1ccccc1NC(=O)CC(NCCN(C)C)C(=O)O (configuration not stated) | 0.5% |
| Cc1cc(C)c(S(=O)(=O)N2CCOCC2)cc1C | 2.37% |
| CC(C(=O)c1ccc(-c2ccccc2)cc1)[n+]1cccc(Br)c1 (configuration not stated) | 0.81% |
| CCCCN1C(N)=NC[C@@H]1CC1CCCCC1 | 10.6% |
| CC(N)C12CC3CC(CC(O)(C3)C1)C2 (configuration not stated) | -6.3% |
| C=CCN(c1ccc(C(N)=O)cc1)S(C)(=O)=O | 0.17% |
| CCCCc1cc2c(s1)CCCC/C2=N/O | -9.56% |

| Structure (SMILES) | inhibition |
| --- | --- |
| CCCc1cc(-c2n[nH]c(=S)n2CC)c2ccccc2n1 | -2.69% |
| Cc1ccc(-c2c3c(=O)n(C)c(=O)n(C)c3cn2-n2cnnc2)cc1 | 22.5% (active) |
| NS(=O)(=O)c1ccc(CNC(=O)c2cc(S(=O)(=O)N3CCOCC3)ccc2N2CCCC2)cc1 | 4.8% |
| CC1=NN(C(C)C)C(=O)C1 | -11.8% |
| COc1ccc(C2NC(=S)NC3=C2CCc2ccccc23)cc1OC (configuration not stated) | -20.7% |
| Cc1cc(-c2n[nH]c(=S)n2/N=C/C(Br)=C/c2ccccc2)n[nH]1 | 62.1% (active) |
| S=C(Nc1ccc(Br)cc1Cl)N1CCC2(CC1)OCCO2 | -3.87% |
| OC(CNCC1CCCO1)Cn1c2ccc(Br)cc2c2cc(Br)ccc21 (configuration not stated) | 27.7% (active) |
| COc1ccc(C(=O)c2c3ccc([N+](=O)[O-])cc3[n+]([O-])n2CCCN)cc1 | -9.06% |
| COC(C/C=C/C(=O)[C@@H](C)OCc1ccccc1)OC | 24.4% (active) |
| COc1ccc(C(=O)/C=C/c2ccc(-c3ccccc3)cc2)cc1CSCC(=O)O | 14.9% |
| Cc1ccc(/C=C/C(=O)OCC(=O)NCc2ccc(Cl)cc2)o1 | 5.48% |
| Cc1cccc(C)c1NC(=O)N1CC(C)OC(C)C1 (configuration not stated) | 5.67% |
| Cc1cc(C)c2c(n1)sc1c(=O)n(-c3ccccc3)c(=O)[nH]c12 | 9.86% |
| Cc1csc(NC(=O)NC2(C(F)(F)F)Oc3ccccc3O2)n1 | 49.8% (active) |
| Cc1ccc(CC(=O)N(C)CC(=O)N(CC(C)C)c2c(N)n(CC(C)C)c(=O)[nH]c2=O)cc1C | -2.36% |
| COc1ccccc1C(=O)NCC(=O)OCC(=O)NNC(=O)c1ccc(Br)cc1 | -4.52% |
| CCC1CCCCN1C(=S)Nc1ccc(S(=O)(=O)Nc2ncccn2)cc1 (configuration not stated) | -5.25% |
| O=C(/C=C/Sc1ncn[nH]1)c1ccc(Cl)cc1 | 57.9% (active) |
| COCCNC(=O)Nc1ccc2nc(-c3ccco3)c(-c3ccco3)nc2c1 | 22.6% (active) |
| Cc1ccccc1/C=C\c1nc(O)c([N+](=O)[O-])c(=O)[nH]1 | 15.6% |
| Cc1cc(C)nc(S/C=C/C(=O)c2ccccc2)n1 | 65.4% (active) |
| CCCCCCCCCCCCCCCC(=O)OC/C=C(C)/C=C/C=C(C)/C=C/C1=C(C)CCCC1(C)C | -4.62% |

| Structure (SMILES) | inhibition |
| --- | --- |
| OC(c1ccccc1)(c1ccccc1)C1CCN(CCCOc2ccccc2)CC1 | 4.12% |
| CN(CCO)S(=O)(=O)c1ccc2c(c1)C(=O)c1cc(S(=O)(=O)N(C)CCO)ccc1-2 | -0.45% |
| O=C(Nc1ccccc1N1CCCC1)c1ccc(F)c(S(=O)(=O)N2CCOCC2)c1 | -7.04% |
| COc1ccc(C(C(=O)Nc2c(C)cccc2C)N2CCN(c3ccc(C)cc3)CC2)cc1 (configuration not stated) | -0.48% |
| O=C(CCCN1C(=O)C(c2ccccc2)Oc2cccnc21)Nc1ccccc1Br (configuration not stated) | 6.82% |
| CC1CC(C)CN(CC(=O)Nc2ccc(S(N)(=O)=O)cc2)C1 (configuration not stated) | -3.77% |
| CCCCn1c(N)c(N(CCOC)C(=O)c2cccc(S(=O)(=O)N(C)c3ccccc3)c2)c(=O)[nH]c1=O | -4.97% |
| COc1ccc(C2SCCN2S(=O)(=O)c2ccccc2)cc1OC (configuration not stated) | -4.96% |
| Cc1csc(NC(=O)C2CCN(S(=O)(=O)c3ccccc3)CC2)n1 | 2.8% |
| Cc1ccnc(NC(=O)c2ccc(Cl)c([N+](=O)[O-])c2)c1 | 5.06% |
| O=C(Nc1cccc(Cl)c1Cl)c1ccccc1NC(=O)C1CC=CCC1C(=O)O (configuration not stated) | -5.77% |
| Fc1ccc(N2N=C(c3cccs3)CC2c2ccco2)c(F)c1 (configuration not stated) | -11.2% |
| CCC(C)CN1C(=O)CSCC1(C)C(=O)NCc1ccccc1 (configuration not stated) | -0.17% |
| Cc1ccc2c(c1)N(CC(=O)N1CCCc3ccccc31)C(=O)C(C)O2 (configuration not stated) | 5.29% |
| Cc1[nH]c2ccccc2c1C(=O)c1cc([C@H](NC(=O)OC(C)(C)C)C(C)C)sc1N | -16.6% |
| O=C(CCN1CCc2ccccc2C(O)(c2ccccc2)C1)c1ccc2c(c1)OCCO2 (configuration not stated) | 40.8% (active) |
| Cc1ccc(NC(=O)Cn2sc3ccccc3c2=O)cc1 | 71.6% (active) |
| Cc1cccc(NC(=O)c2cccc(C(=O)Nc3cccc(C)c3C)n2)c1C | -2.21% |
| FC(F)(F)C1CCCN(c2nsc3ccccc23)C1 (configuration not stated) | 28.5% (active) |
| O=c1oc2c(CN3CCCCC3)c(O)ccc2c2c1CCCCC2 | -1.69% |
| Cc1ccc(CSCCNC(=O)CN(c2ccc(F)cc2)S(C)(=O)=O)cc1 | -1.09% |
| COc1ccccc1CNC(=O)c1ccc(N(C)S(=O)(=O)c2ccc(C)cc2)cc1 | 4.36% |
| COc1ccccc1CNC(=O)Cn1cc2c(n1)CCCC2 | 8.04% |
